Source: article PMC5700166

How the values were obtained:
Assay in all cases: protein-binding microarray (PBM); PBM: ~300 nM protein, 6 mM HEPES pH 7.8, 80 mM KCl, 0.5 mM EDTA, 0.5 mM EGTA, 6% glycerol, 35 ng/ul poly-dIdC, 1% milk, 1 h, room temperature; Ap Aiptasia and Nv Nematostella (sea anemones) / Co Capsaspora / Aq Amphimedon (sponge) / Dm Drosophila / Hu human; RHD is the Rel homology domain; high values mean tight binding
Conditions in all cases: dsDNA, one strand shown
GST-Ap-NF-kB RHD = biological target: T1, GST-Ap-NF-kB RHD (Exaiptasia pallida (Aiptasia), UniProt A0A913YAJ5 2-422)
T1 sequence: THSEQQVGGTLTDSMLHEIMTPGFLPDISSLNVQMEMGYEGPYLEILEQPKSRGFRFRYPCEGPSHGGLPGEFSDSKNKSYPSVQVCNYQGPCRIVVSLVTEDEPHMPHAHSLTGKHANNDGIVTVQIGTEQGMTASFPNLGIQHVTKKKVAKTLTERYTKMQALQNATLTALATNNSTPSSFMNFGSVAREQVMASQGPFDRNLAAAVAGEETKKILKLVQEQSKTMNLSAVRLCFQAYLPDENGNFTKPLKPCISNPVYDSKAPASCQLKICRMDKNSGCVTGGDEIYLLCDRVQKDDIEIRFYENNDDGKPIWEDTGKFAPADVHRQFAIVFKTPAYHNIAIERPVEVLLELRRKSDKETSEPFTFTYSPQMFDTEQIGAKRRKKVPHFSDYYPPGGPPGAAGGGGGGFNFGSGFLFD

[1] = biological target: T2, GST-Nv-NF-kB (Cys allele) (Nematostella vectensis, UniProt E5G601 2-411)
T2 sequence: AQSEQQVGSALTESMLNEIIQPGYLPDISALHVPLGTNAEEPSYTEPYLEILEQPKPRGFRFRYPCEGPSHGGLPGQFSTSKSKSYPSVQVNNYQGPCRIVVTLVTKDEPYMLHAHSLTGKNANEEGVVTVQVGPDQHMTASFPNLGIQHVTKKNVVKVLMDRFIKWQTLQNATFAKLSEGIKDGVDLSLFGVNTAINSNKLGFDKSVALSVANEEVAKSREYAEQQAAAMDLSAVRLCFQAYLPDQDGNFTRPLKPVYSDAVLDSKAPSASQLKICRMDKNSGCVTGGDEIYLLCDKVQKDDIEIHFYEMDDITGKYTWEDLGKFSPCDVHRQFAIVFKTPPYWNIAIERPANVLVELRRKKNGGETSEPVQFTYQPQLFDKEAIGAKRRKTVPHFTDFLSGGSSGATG

GST-Co-NF-kB = biological target: T3, GST-Co-NF-kB (Capsaspora owczarzaki, UniProt F1ARL5 200-546)
T3 sequence: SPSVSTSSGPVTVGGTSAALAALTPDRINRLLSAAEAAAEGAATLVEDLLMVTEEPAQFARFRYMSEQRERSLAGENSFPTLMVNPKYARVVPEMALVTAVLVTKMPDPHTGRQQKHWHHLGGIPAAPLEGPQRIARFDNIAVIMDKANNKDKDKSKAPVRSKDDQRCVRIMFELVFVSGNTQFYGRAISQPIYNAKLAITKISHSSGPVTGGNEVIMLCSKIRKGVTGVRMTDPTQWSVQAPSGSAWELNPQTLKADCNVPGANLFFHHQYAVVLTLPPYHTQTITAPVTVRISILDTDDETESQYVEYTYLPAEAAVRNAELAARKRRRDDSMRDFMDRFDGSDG

GST-Dm-Relish = biological target: T4, GST-Dm-Relish (Drosophila melanogaster, UniProt Q94527 99-473)
T4 sequence: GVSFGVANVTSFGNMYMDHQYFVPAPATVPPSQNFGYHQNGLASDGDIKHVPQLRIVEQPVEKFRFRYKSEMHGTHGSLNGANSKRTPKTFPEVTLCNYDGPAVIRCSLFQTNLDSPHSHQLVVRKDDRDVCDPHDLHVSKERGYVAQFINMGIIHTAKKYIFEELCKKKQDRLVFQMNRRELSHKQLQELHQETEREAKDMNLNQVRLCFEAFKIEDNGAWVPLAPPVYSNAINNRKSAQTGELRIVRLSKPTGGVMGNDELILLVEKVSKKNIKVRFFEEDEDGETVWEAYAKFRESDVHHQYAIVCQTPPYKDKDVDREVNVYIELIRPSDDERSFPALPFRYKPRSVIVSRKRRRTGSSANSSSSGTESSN

GST-Aq-NF-kB = biological target: T5, GST-Aq-NF-kB (Amphimedon queenslandica, UniProt A9Y5G7 2-389)
T5 sequence: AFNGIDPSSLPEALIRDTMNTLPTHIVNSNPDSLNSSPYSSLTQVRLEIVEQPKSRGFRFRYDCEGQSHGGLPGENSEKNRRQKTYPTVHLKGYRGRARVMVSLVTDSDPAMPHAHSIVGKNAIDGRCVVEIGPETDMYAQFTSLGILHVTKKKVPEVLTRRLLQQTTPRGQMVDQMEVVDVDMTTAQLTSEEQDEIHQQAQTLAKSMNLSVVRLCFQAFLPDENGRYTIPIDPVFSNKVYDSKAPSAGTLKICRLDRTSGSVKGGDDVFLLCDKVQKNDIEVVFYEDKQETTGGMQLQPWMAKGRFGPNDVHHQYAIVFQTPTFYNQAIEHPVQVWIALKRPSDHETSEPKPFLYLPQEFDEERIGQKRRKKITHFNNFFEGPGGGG

Work on “CCGATTAACATCAGGGATATTTATGATGTTAATCGGGTCTTGATTCGCTTGACGCTGCTG” yielded a binding signal (GST-Ap-NF-kB RHD) of 2.06 z-score, a binding signal [1] of 2.7 z-score and a binding signal (GST-Co-NF-kB) of 1.68 z-score. For the same sequence, the binding signal (GST-Dm-Relish) was 2.57 z-score and the binding signal (GST-Aq-NF-kB) was 3.73 z-score.

Sequence “CCGATTAACATCACCCATCCCCCTGATGTTAATCGGGTCTTGATTCGCTTGACGCTGCTG” has a binding signal (GST-Ap-NF-kB RHD) of 4.59 z-score, a binding signal [1] of 3.91 z-score and a binding signal (GST-Co-NF-kB) of 3.26 z-score. It also gave a binding signal (GST-Dm-Relish) of 2.93 z-score and a binding signal (GST-Aq-NF-kB) of 3.73 z-score.

Work on “CCGATTAACATCATTCGGGAAAATGATGTTAATCGGGTCTTGATTCGCTTGACGCTGCTG” yielded a binding signal (GST-Ap-NF-kB RHD) of 1.48 z-score, a binding signal [1] of 3.97 z-score and a binding signal (GST-Co-NF-kB) of 3.01 z-score. For the same sequence, the binding signal (GST-Dm-Relish) was 1.3 z-score and the binding signal (GST-Aq-NF-kB) was 2.01 z-score.

Sequence “CCGATTAACATCACAATACCCCCTGATGTTAATCGGGTCTTGATTCGCTTGACGCTGCTG” has a binding signal (GST-Ap-NF-kB RHD) of 7.39 z-score, a binding signal [1] of 4.51 z-score and a binding signal (GST-Co-NF-kB) of 4.26 z-score. It also gave a binding signal (GST-Dm-Relish) of 4.2 z-score and a binding signal (GST-Aq-NF-kB) of 4.87 z-score.

“CCGATTAACATCAGGGGGTAGGATGATGTTAATCGGGTCTTGATTCGCTTGACGCTGCTG” gave a binding signal (GST-Ap-NF-kB RHD) of 4.15 z-score, a binding signal [1] of 2.75 z-score and a binding signal (GST-Co-NF-kB) of 3.64 z-score. The binding signal (GST-Dm-Relish) was 1.35 z-score and the binding signal (GST-Aq-NF-kB) was 2.89 z-score.

Sequence “CCGATTAACATCACGGGGAGTCCTGATGTTAATCGGGTCTTGATTCGCTTGACGCTGCTG” has a binding signal (GST-Ap-NF-kB RHD) of 7.06 z-score, a binding signal [1] of 3.95 z-score and a binding signal (GST-Co-NF-kB) of 4.24 z-score. The binding signal (GST-Dm-Relish) was 8.09 z-score and the binding signal (GST-Aq-NF-kB) was 5.02 z-score.

“CCGATTAACATCACTAAAATCCCTGATGTTAATCGGGTCTTGATTCGCTTGACGCTGCTG” was tested, and the binding signal (GST-Ap-NF-kB RHD) was 3.37 z-score, the binding signal [1] was 3.38 z-score and the binding signal (GST-Co-NF-kB) was 1.18 z-score. For the same sequence, the binding signal (GST-Dm-Relish) was 5.48 z-score and the binding signal (GST-Aq-NF-kB) was 3.65 z-score.

“CCGATTAACATCACATTCTCCCCTGATGTTAATCGGGTCTTGATTCGCTTGACGCTGCTG” showed a binding signal (GST-Ap-NF-kB RHD) of 4.7 z-score, a binding signal [1] of 4.44 z-score and a binding signal (GST-Co-NF-kB) of 6.71 z-score. For the same sequence, the binding signal (GST-Dm-Relish) was 1.55 z-score and the binding signal (GST-Aq-NF-kB) was 3.34 z-score.

“CCGATTAACATCAAGGTAATCCCTGATGTTAATCGGGTCTTGATTCGCTTGACGCTGCTG” gave a binding signal (GST-Ap-NF-kB RHD) of 4.1 z-score, a binding signal [1] of 2.08 z-score and a binding signal (GST-Co-NF-kB) of 1.06 z-score. For the same sequence, the binding signal (GST-Dm-Relish) was 5.22 z-score and the binding signal (GST-Aq-NF-kB) was 3.95 z-score.

In the case of “CCGATTAACATCAGGGAGCCCCCTGATGTTAATCGGGTCTTGATTCGCTTGACGCTGCTG”, the binding signal (GST-Ap-NF-kB RHD) is reported as 8.32 z-score, the binding signal [1] is reported as 4.79 z-score and the binding signal (GST-Co-NF-kB) is reported as 2.5 z-score. It also gave a binding signal (GST-Dm-Relish) of 9.12 z-score and a binding signal (GST-Aq-NF-kB) of 7.55 z-score.
